The nature of assay [1]: qHTS to identify inhibitors of the type 1 interferon - major histocompatibility complex class I in skeletal muscle: primary screen against the NCATS Mechanism Interrogation Plate v5.0 (MIPE) Libary (AID 1347411). Also: nearly all actives have a fitted effect of over 65% in size. Also: potency is read from the fitted curve at half-maximal effect.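 As to activity change, negative = inhibition: plate controls were vehicle for no effect and reference inhibitor for full effect.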 In short, it runs like this:
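Immortalized human myoblasts (C25cl48) with HiBit knocked into endogenous HLA-B*08:01 were stimulated with 4 ng/ml IFN-beta and given compounds in 11-point 1:3 titration from 46 uM. After 24 h at 37 C, lytic HiBiT luminescence was read.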

Assay [2] is described as follows: Primary qHTS for inhibitors of nuclear receptor binding SET domain protein 2 (NSD2) in an isogenic RCH-ACV NSD2 p.E1099K mutant (9B) (AID 1645876; also: nearly all actives have a fitted effect of over 70% in size; also: potency is read from the fitted curve at half-maximal effect). (qHTS replaces the single test concentration by a dilution series.)
Assay [3] is described as follows: Primary qHTS for inhibitors of nuclear receptor binding SET domain protein 2 (NSD2) in an RCH-ACV wild type WT cells (2C) (AID 1645877). Also: nearly all actives have a fitted effect of over 70% in size. Also: potency is read from the fitted curve at half-maximal effect.
Assay [4] addresses Glutathione peroxidase 1 (Homo sapiens) (UniProt P07203). The assay can be described thus: Primary qHTS Assay for Inhibitors of Recombinant Selenoprotein Glutathione Peroxidase 1 (GPX1) (AID 1845191). Also: nearly all actives have a fitted effect of over 65% in size. The method in brief:
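GR-coupled assay: compounds preincubated 30 min at room temperature with GPX1, then reaction started with CHP; final 10 nM GPX1, 1 mM GSH, 0.5 mM CHP, 0.5 mM NADPH, 100 nM GR, 0.01% BSA, pH 7.5 Tris buffer. NADPH fluorescence (340/450 nm) read at 0 and 15 min.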

The target of assay [5] is Phospholipid hydroperoxide glutathione peroxidase GPX4 (Homo sapiens) (UniProt P36969). The assay can be described thus: Primary qHTS Assay for Inhibitors of Recombinant Selenoprotein Glutathione Peroxidase 4 (GPX4) (AID 1845192). Also: nearly all actives have a fitted effect of over 65% in size. Also: potency is read from the fitted curve at half-maximal effect. As to activity change, negative = inhibition: series mostly up to about 50 µM; % is scaled to controls: 0 for no effect and ±100 for the full control effect. The note with it: outcome: dose series up to 50 µM unless noted. The method in brief:
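GR-coupled assay: recombinant GPX4 preincubated 30 min with compound at room temperature; final 200 nM GPX4, 1 mM GSH, 0.5 mM cumene hydroperoxide, 0.5 mM NADPH, 100 nM GR, 0.01% BSA, pH 7.5 Tris. NADPH fluorescence (340/450 nm) read at 0 and 15 min.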

A short description of assay [6]: qHTS drug screen for cell cycle checkpoint inhibitors in PARPi-resistant BRCA-mutant ovarian cancer cell lines. (AID 1963452; calls by dose curve; also: potency is read from the fitted curve at half-maximal effect). The note with it: PEO1/OlaR viability, CellTiter-Glo luminescence, 96 h; for Z-AUC: stronger effect = lower value. The method in brief:
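PEO1, PEO4 and PEO1/OlaR ovarian cancer cells, 600 per well, exposed 96 h at 37C to a dilution series. Viability read by CellTiter-Glo luminescence, normalized to DMSO and empty wells; activity summarized as Z-AUC.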

Setting [7] is: measured here: PEO1 parental Z-AUC.

The record followed here is PubChem BioAssay (NCATS).

Structures are written as SMILES. Where “and” joins values, the source holds several entries; their conditions need not be identical. Equal entries are not always repeated. Results filed as inconclusive are left out. Calls of active or inactive are those of the source. Unless noted, calls follow the shape of the dose curve; as a rule, active = well fitted curve in the direction sought with a large enough effect; inconclusive = small, poorly fitted or top-dose-only effect, or another doubt; inactive = no such curve, though single readings can be large; an effect the other way counts as inactive or inconclusive.

Sequence of Phospholipid hydroperoxide glutathione peroxidase GPX4 (Homo sapiens) (P36969 whole entry, looked up): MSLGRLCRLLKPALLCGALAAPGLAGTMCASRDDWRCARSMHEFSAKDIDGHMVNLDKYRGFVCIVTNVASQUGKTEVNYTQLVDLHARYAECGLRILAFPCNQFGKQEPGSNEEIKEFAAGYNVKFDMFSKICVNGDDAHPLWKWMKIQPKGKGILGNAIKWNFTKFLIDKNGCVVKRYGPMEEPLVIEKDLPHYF
Sequence of Glutathione peroxidase 1 (Homo sapiens) (P07203 whole entry, looked up): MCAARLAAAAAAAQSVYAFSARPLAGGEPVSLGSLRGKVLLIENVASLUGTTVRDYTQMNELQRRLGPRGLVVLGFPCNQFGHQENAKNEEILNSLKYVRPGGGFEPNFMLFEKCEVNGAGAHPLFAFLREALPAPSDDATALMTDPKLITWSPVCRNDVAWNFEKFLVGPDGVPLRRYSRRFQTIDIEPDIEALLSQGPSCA

`C/C(=N\NC(=O)c1cccc(S(=O)(=O)N2CCOCC2)c1)c1cc(Cl)ccc1O`: the Potency entry in assay [1], in assay [4] and in assay [5] was “inactive” each time. The Potency in assay [2] and in assay [3] was 2090 nM (active) each time. For the same compound, the Z-AUC in assay [6] was -1.37 (inactive) and -1.59 (inactive); in assay [6] (setting [7]), -1.95 and -1.28; in assay [6] (measured here: PEO4 Z-AUC), -2.11 and -1.42.
With `Cc1ncsc1-c1ccc([C@H](C)NC(=O)[C@@H]2C[C@@H](O)CN2C(=O)[C@@H](NC(=O)COCCCOCCNC(=O)C[C@@H]2N=C(c3ccc(Cl)cc3)c3c(sc(C)c3C)-n3c(C)nnc32)C(C)(C)C)cc1`, the Potency in assay [1] is 208 nM (active); in assay [2], 14.8 nM (active); in assay [3], 18.6 nM (active). Further, the Potency entry in assay [4] and in assay [5] was “inactive” throughout. The results for the Z-AUC in assay [6], in assay [6] (setting [7]) and in assay [6] (measured here: PEO4 Z-AUC) were -2.25 (inactive), -2.46 and -2.23, respectively.
In the case of `CC1Cc2ccccc2N1C(=O)Cc1nc(N2CCOCC2)cc(=O)[nH]1` (centres undefined), the Potency entry in assay [1], in assay [4] and in assay [5] was “inactive” in each case. For the same compound, the Potency is 5250 nM (active) in assay [2] and 4680 nM (active) in assay [3]. The Z-AUC is -1.34 (inactive) in assay [6], -0.404 in assay [6] (setting [7]) and -0.574 in assay [6] (measured here: PEO4 Z-AUC).
For `NC(CC1c2ccccc2Oc2ccccc21)(C(=O)O)C1CC1C(=O)O` (centres undefined), the Potency result in assay [1], in assay [2], in assay [3], in assay [4] and in assay [5] was “inactive” each time. For the same compound, the Z-AUC in assay [6] is -0.154 (inactive); in assay [6] (setting [7]) it was 0.493; in assay [6] (measured here: PEO4 Z-AUC), 0.591.
For the compound `Cc1cc(C)c(CNC(=O)c2cc(-c3ccc(N4CCN(C)CC4)nc3)cc3c2c(C)cn3C(C)C)c(=O)[nH]1`, the Potency entry in assay [1] and in assay [4] was “inactive” each time. The Potency in assay [2] is 16.6 µM (active) and 18.6 µM (active); in assay [3], 20900 nM (active); in assay [5], 12800 nM (active). The Z-AUC is -1.15 (inactive) and -0.405 (inactive) in assay [6]; -1.04 and 0.4 in assay [6] (setting [7]); -1.52 and 0.0539 in assay [6] (measured here: PEO4 Z-AUC).
With `Nc1nccc2c1ncn2[C@@H]1C=C(CO)[C@@H](O)[C@H]1O`, the Potency entry in assay [1], in assay [4] and in assay [5] was “inactive” in each case. The Potency in assay [2] is 209 nM (active); in assay [3] it was 148 nM (active). The Z-AUC in assay [6] was -0.397 (inactive); in assay [6] (setting [7]), -0.938; in assay [6] (measured here: PEO4 Z-AUC) it was -1.07.
Take `OC1CCC(Oc2cccc3cnc(Nc4ccc5nc[nH]c5c4)nc23)CC1` (centres undefined): the Potency in assay [1] was 523 nM (active); in assay [2], 590 nM (active); in assay [3] it was 468 nM (active). The Potency entry in assay [4] and in assay [5] was “inactive” each time. The figures for the Z-AUC in assay [6], in assay [6] (setting [7]) and in assay [6] (measured here: PEO4 Z-AUC) were -1.25 (inactive), -1.54 and -0.421, respectively.
`CCn1c(=O)c(-c2ccc(-c3cncc(C)n3)cc2Cl)cc2cnc(NCCC3CCN(C)CC3)nc21`: the activity change, negative = inhibition was -29.5% [at 5.1 µM] (inactive) in assay [1] and -3.33% [at 4.52 µM] (inactive) in assay [5]. Further, the Potency in assay [2] is 1180 nM (active); in assay [3], 1320 nM (active). The outcome in assay [4] is “inactive [at 4.49 µM]”. For the same compound, the figures for the Z-AUC in assay [6], in assay [6] (setting [7]) and in assay [6] (measured here: PEO4 Z-AUC) were 1.53 (inactive), 0.823 and 1.06, respectively.
Turning to `CNC(=O)Cn1cc(-c2ccc3c(c2)C(F)CC32NC(=O)N(CC(=O)N(Cc3ccc(F)cc3)C(C)C(F)(F)F)C2=O)cn1` (centres undefined), the Potency entry in assay [1], in assay [4] and in assay [5] was “inactive” each time. The Potency was 83.3 nM (active) in assay [2] and 132 nM (active) in assay [3]. In addition, the Z-AUC in assay [6] was 0.772 (inactive); in assay [6] (setting [7]), 0.67; in assay [6] (measured here: PEO4 Z-AUC), 0.562.
In the case of `O=C1OC2(CCC(C(=O)Nc3ccn(-c4ccccc4F)n3)CC2)c2cnccc21` (centres undefined), the Potency entry in assay [1], in assay [2], in assay [3], in assay [4] and in assay [5] was “inactive” each time. In addition, the Z-AUC was 0.0773 (inactive) in assay [6], 0.881 in assay [6] (setting [7]) and 0.97 in assay [6] (measured here: PEO4 Z-AUC).
For the compound `COc1cc2nccc(Oc3ccc(NC(=O)c4cn(C(C)C)c(=O)n(-c5ccc(F)cc5)c4=O)cc3F)c2cc1OC`, the Potency entry in assay [1], in assay [2], in assay [3], in assay [4] and in assay [5] was “inactive” in each case. In addition, the Z-AUC in assay [6] is -0.766 (inactive); in assay [6] (setting [7]), -0.766; in assay [6] (measured here: PEO4 Z-AUC), -0.777.
As to `COc1ccc2[nH]c3c(c2c1)CCN[C@]31CS[C@@H]2c3c(OC(C)=O)c(C)c4c(c3[C@H](COC1=O)N1[C@@H]2[C@H]2c3c(cc(C)c(OC)c3O)C[C@@H]([C@@H]1O)N2C)OCO4`, the Potency in assay [1] is 53.5 nM (active); in assay [2], 1.7 nM (active); in assay [3], 1.7 nM (active); in assay [6] it was 31.7 nM (active). For the same compound, in assay [4], the outcome is “inactive [at 9.52 µM]”. Further, the activity change, negative = inhibition in assay [5] was -15.3% [at 9.73 µM] (inactive). The Z-AUC in assay [6] (setting [7]) was -2.79; in assay [6] (measured here: PEO4 Z-AUC), -2.86.
In the case of `CCN(CC)C(=O)Cc1csc(NS(=O)(=O)c2cccc(Cl)c2C)n1`, the Potency result in assay [1], in assay [2], in assay [3], in assay [4] and in assay [5] was “inactive” throughout. Further, the Z-AUC is 0.874 (inactive) in assay [6], 0.835 in assay [6] (setting [7]) and 0.952 in assay [6] (measured here: PEO4 Z-AUC).
Take `COc1ccc2[nH]c(C(=O)N3CCC(CC(C)(C)O)CC3)cc2c1`: the Potency result in assay [1], in assay [2], in assay [3], in assay [4] and in assay [5] was “inactive” in each case. Also, the results for the Z-AUC in assay [6], in assay [6] (setting [7]) and in assay [6] (measured here: PEO4 Z-AUC) were 0.0283 (inactive), 0.0965 and 0.395, respectively.
For `CCc1cc2c(c(OCC(F)(F)F)c(C(=O)NC3CCN(C(=O)CO)CC3)n2C)c(=O)n1CC(=O)c1ccccc1`, the Potency result in assay [1], in assay [2], in assay [3], in assay [4] and in assay [5] was “inactive” in each case. Further, the Z-AUC in assay [6] is -1.12 (inactive); in assay [6] (setting [7]), -0.345; in assay [6] (measured here: PEO4 Z-AUC) it was 0.581.
Regarding `CC(C)NCCCn1c(Sc2cc(Cl)cc(Cl)c2)nc2c(N)ncnc21`, the Potency result in assay [1], in assay [4] and in assay [5] was “inactive” in each case. Besides, the Potency in assay [2] is 20900 nM (active); in assay [3], 18600 nM (active). Besides, the figures for the Z-AUC in assay [6], in assay [6] (setting [7]) and in assay [6] (measured here: PEO4 Z-AUC) were -1.23 (inactive), -0.363 and 0.533, respectively.
Regarding `Cc1ccc(NS(=O)(=O)c2cccc(C#N)c2)c2[nH]cc(C#N)c12`, the Potency result in assay [1], in assay [4] and in assay [5] was “inactive” each time. For the same compound, the Potency in assay [2] was 372 nM (active); in assay [3], 417 nM (active). For the same compound, the Z-AUC is -0.908 (inactive) in assay [6], -1.02 in assay [6] (setting [7]) and -1.95 in assay [6] (measured here: PEO4 Z-AUC).
Regarding `C[C@H](NC(=O)[C@H]1NCC[C@@H]1O)c1ccc(-c2noc(CCC3CCCC3)n2)cc1`, the Potency result in assay [1], in assay [2], in assay [3], in assay [4] and in assay [5] was “inactive” throughout. The Z-AUC was 0.833 (inactive) in assay [6], 0.65 in assay [6] (setting [7]) and 0.666 in assay [6] (measured here: PEO4 Z-AUC).
